In the library only some 4.5% were active in any assay of this set; here they are far more common.
hcDAF12 agonist – H. contortus DAF-12 nuclear receptor activators, primary screen, cell-based, luminescence, HEK293, lit1-tk-luc reporter; HEK293 hcDAF-12 lit1-tk-luc reporter; 0% DMSO, 100% Δ7-dafachronic acid; activation, % at 6.8 µM; actives 1.4% (n = 370,000); AID 652067, 2013;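 active means activation above the mean of all tested compounds plus 3 SD, cut at about 5.5% in these data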
ssDAF-12 act – S. stercoralis DAF-12 nuclear receptor activators, primary screen, cell-based, luminescence, HEK293, GRIP1 co-expression, lit1-tk-luc; Nuclear hormone receptor DAF-12 (Strongyloides stercoralis); HEK293 ssDAF-12/GRIP1 lit1-tk-luc reporter; % of 3 µM dafachronic acid response; activation, % at 6.8 µM; actives 1% (n = 370,000); AID 652126, 2013;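 active means activation above the mean over all tested compounds plus 3 SD, cut at about 0.9% in these data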
DAX1 inh-1 – DAX1 (NR0B1) inhibitors, primary screen, cell-based, HEK293, Gal4-DAX1, luciferase luminescence | Nuclear receptor subfamily 0 group B member 1 (Homo sapiens), P51843 | inhibition, % at 6.75 µM | actives 0.99% (n = 340,000) | HEK293 Gal4-DAX1 luciferase reporter | AID 504766, 2011;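 active means inhibition above the mean over all tested compounds plus 3 SD, cut at about 4.2% in these data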;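 further: inhibition shows as a rise in luminescence from relieved DAX1 repression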
hgDAF12 agonist – H. glycines DAF-12 receptor agonists, primary screen, cell-based, luminescence, HEK293, GAL4 fusion, UAS-luciferase; Nuclear hormone receptor DAF-12 (Heterodera glycines), GAL4 fusion; HEK293 GAL4-hgDAF12 UAS-luciferase reporter, agonist luminescence; normalized to butyrate control; activation, % at 6.8 µM; actives 1.8% (n = 370,000);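 active means activation above a cutoff set at the mean of all screened compounds plus 3 SD, cut at about 10% in these data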
FXN GAA850 act – FXN promoter activators, primary screen, cell-based, luciferase luminescence, HEK293 lucGAA850 | HEK293 lucGAA850 FXN promoter luciferase reporter, 24 h; percent of 10 µM SAHA response | activation, % at 6 µM | actives 0.56% (n = 360,000);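 active means activation above the average of all compounds screened plus 3 SD, cutoff fixed separately per campaign, cut at about 7.5% in these data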
DAX1 inh-2 – DAX1 (NR0B1) inhibitors on StAR promoter, primary screen, cell-based, luminescence, SF-1 (NR5A1), full-length DAX-1. HEK293T StAR-luciferase reporter, SF-1/DAX-1 repression relief. inhibition, % at 6.8 µM. actives 1.1% (n = 370,000);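 active means inhibition above the mean over all tested compounds plus 3 SD, cut at about 3.6% in these data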;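 further: higher inhibition means more luminescence from relief of DAX-1 repression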
DAX1 conf – DAX1 (NR0B1) inhibitors relieving SF-1 repression, confirmation, cell-based, luminescence, HEK293T, full-length DAX-1, SF-1 activated StAR promoter; inhibition, % at 6.8 µM; shares compounds with DAX1 inh-2; HEK293T StAR-promoter luciferase reporter, SF-1/DAX-1 repression; actives 87% (n = 2,400);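 active means inhibition above the average of every tested compound plus 3 SD, cut at about 3.8% in these data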
SF1 mutant ctr – StAR reporter signal changes without DAX1, counter-screen for DAX1 inhibitor project, cell-based, luminescence, AF-2 mutant SF-1, transactivation | shares compounds with DAX1 inh-2 | HEK293 StAR-luciferase, SF-1 AF2 mutant | inhibition, % at 6.8 µM | actives 78% (n = 2,400);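 active means inhibition above the mean of all tested compounds plus 3 SD, cut at about 3% in these data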
LXRb hcDAF ctr – LXR agonists, Gal4 luciferase reporter, confirmation, counter-screen for hcDAF-12 agonist project, cell-based, luminescence, HEK293, H. contortus campaign; shares compounds with hcDAF12 agonist; HEK293 Gal4-LXR tk-luc reporter, 24 h; normalized: DMSO 0%, positive control 100%; activation, % at 6.8 µM; 3,400 tested, under 10 active; AID 743027, 2013;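 active means mean percent activation of the reporter above a cutoff set as the average over tested compounds plus their standard deviation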
Target sequence (P55055 whole entry, looked up, the tested form may be a part): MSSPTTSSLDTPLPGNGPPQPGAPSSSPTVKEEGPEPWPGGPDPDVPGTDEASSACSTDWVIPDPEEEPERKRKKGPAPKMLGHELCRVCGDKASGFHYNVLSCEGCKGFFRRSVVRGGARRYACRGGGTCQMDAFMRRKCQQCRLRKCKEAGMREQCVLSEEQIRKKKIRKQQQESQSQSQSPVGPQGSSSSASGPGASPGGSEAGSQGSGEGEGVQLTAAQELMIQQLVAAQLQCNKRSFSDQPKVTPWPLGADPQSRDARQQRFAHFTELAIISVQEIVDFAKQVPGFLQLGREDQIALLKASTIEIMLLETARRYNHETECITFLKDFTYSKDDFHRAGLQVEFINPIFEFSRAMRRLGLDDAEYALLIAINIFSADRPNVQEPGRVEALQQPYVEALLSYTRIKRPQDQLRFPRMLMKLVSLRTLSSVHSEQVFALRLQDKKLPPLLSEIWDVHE
hcDAF12 ag – H. contortus DAF-12 receptor agonists, confirmation, cell-based, luminescence, HEK293, lit1-tk-luc, triplicate; shares compounds with hcDAF12 agonist; HEK293 hcDAF-12 lit1-tk-luc reporter; % of Δ7-dafachronic acid response; activation, % at 6.8 µM; actives 61% (n = 3,400); AID 743032, 2013;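 active means mean activation across triplicate tests above the threshold derived from the earlier primary screen, cut at about 5.5% in these data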
hgDAF12 ag – H. glycines DAF-12 receptor agonists, confirmation, cell-based, luminescence, HEK293, GAL4-LBD fusion. actives 80% (n = 3,300). HEK293 GAL4-hgDAF12 luciferase reporter, agonist mode; percent of butyrate response. AID 743050, 2013. shares compounds with hgDAF12 agonist. activation, % at 6.8 µM;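 active means mean activation over triplicate wells above the hit cutoff derived from the earlier primary screen, cut at about 11% in these data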
LXR ag 2 – LXR agonists, Gal4 luciferase reporter, confirmation, counter-screen for hgDAF-12 agonist project, cell-based, luminescence, HEK293, H. glycines campaign | shares compounds with hgDAF12 agonist | 24 h | activation, % at 6.8 µM | 3,300 tested, under 10 active | AID 743051, 2013;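 active means mean activation of the triplicate above a set limit carried over from the primary screen, none filed active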
Hits are given with their value.

Screening OC[C@@H]1CN(Cc2ccc(Cl)cc2)C[C@H](n2cnc3c(NC4CCC4)ncnc32)O1 returned hcDAF12 agonist inactive, ssDAF-12 act inactive, hgDAF12 agonist inactive, FXN GAA850 act inactive and DAX1 inh-2 inactive.
`COc1ccc(C(=O)NC2=Nc3ccccc3N=C(C)C2c2ccccc2)cc1` (stereo not given) gave hcDAF12 agonist 8.9, ssDAF-12 act 0.9, DAX1 inh-1 17.9, hgDAF12 agonist 59.2, FXN GAA850 act inactive, DAX1 inh-2 9.6, DAX1 conf 22.8, SF1 mutant ctr 18.7, LXRb hcDAF ctr inactive, hcDAF12 ag inactive, hgDAF12 ag 38.7 and LXR ag 2 inactive.
For Cc1ccnc(NC(=O)c2cccc(S(=O)(=O)N3CCCc4ccccc43)c2)c1 the results were hcDAF12 agonist inactive, ssDAF-12 act inactive, DAX1 inh-1 inactive, hgDAF12 agonist 13, FXN GAA850 act inactive, DAX1 inh-2 7.7, DAX1 conf 9.1, SF1 mutant ctr 6.4, hgDAF12 ag 12 and LXR ag 2 inactive.
Screening CC(=O)c1sc(NC(=O)c2ccccc2F)nc1C returned hcDAF12 agonist inactive, ssDAF-12 act inactive, DAX1 inh-1 inactive, hgDAF12 agonist 14.0, FXN GAA850 act inactive, DAX1 inh-2 5.4, DAX1 conf 12.9, SF1 mutant ctr 6.4, hgDAF12 ag 14.3 and LXR ag 2 inactive.
`COc1ccc(-n2c(SCC(=O)NNC(=S)Nc3ccc(C)cc3)nnc2-c2ccccc2)cc1` gave hcDAF12 agonist inactive, ssDAF-12 act inactive, hgDAF12 agonist inactive and DAX1 inh-2 inactive.
